Measured values taken from PubChem BioAssay (NCATS).
Inconclusive results are not listed. A call without a number means that no potency is given here. Unmarked numbers belong to inactive results. The source made the active and inactive calls. The call rests on the fitted dose curve; in most records, active means well fitted inhibition curve with a large enough effect; inconclusive means small, poorly fitted or top-dose-only effect; inactive means flat fitted curve, though single readings scatter. Where a SMILES comes first, the peptide text is derived from it. The star is where a group is joined. AMC = Cc1cc(=O)oc2cc(N*)ccc12; Cbz = O=C(OCc1ccccc1)*; Hexanoyl = CCCCCC(=O)*; PhAc = O=C(Cc1ccccc1)*

assay: P-glycoprotein substrates identified in KB-8-5-11 adenocarcinoma cell line, qHTS therapeutic library screen (AID 1346987); conditions: KB-8-5-11 (P-gp overexpressing) viability, CellTiter-Glo, 72 h; series mostly up to 44.5 µM; further: nearly all actives have a fitted effect of over 65% in size
Procedure, shortened: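 Luminescence from CellTiter-Glo, read 5 min after addition, quantified survival of KB-8-5-11 (P-gp-overexpressing) cells exposed to compounds for 72 h. AC50 was derived from concentration-response curves.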

**Q.** Which Potency does the source give for `CC1(C)CC[C@]2(C(=O)O)CC[C@]3(C)C(=CCC4[C@@]5(C)CC[C@H](O[C@@H]6O[C@H](C(=O)O)[C@@H](O)[C@H](O)[C@H]6O)C(C)(C)C5CC[C@]43C)C2C1` (stereo not given in full) here?
**A.** inactive

**Q.** For `CCC(C)/C=C(C)/C=C/C1=CC2=CC(=O)C(C)(O)C(OC(C)=O)C2CO1` (stereo not given), which Potency is on record?
**A.** inactive

**Q.** For `O=C(O)CC/C=C\C[C@H]1CO[C@@H](c2ccccc2Cl)O[C@H]1c1ccccc1O`, which Potency is on record?
**A.** inactive

**Q.** Which Potency does the source give for `Cc1cc(=O)oc2cc(NC(=O)[C@H](CCC(=O)O)NC(=O)[C@H](CC(C)C)NC(=O)[C@H](CC(C)C)NC(=O)OCc3ccccc3)ccc12` (Cbz-Leu-Leu-Glu-{AMC}) here?
**A.** inactive

**Q.** For `C=C1CCC2C(C)(C)CC(O)CC2(C)C1CCC(C)CC(=O)O` (stereo not given), which Potency is on record?
**A.** inactive

**Q.** With `C=C1CCC[C@]2(C)CC[C@@](O)(C(=C)C(=O)O)C[C@@H]12` as the molecule, how does the Potency read?
**A.** inactive

**Q.** With `CC1CCC2(C(=O)O)CCC3(C)C(=CCC4C5(C)CCC(O)C(C)(C(=O)O)C5CCC43C)C2C1(C)O` (stereo not given) as the molecule, how does the Potency read?
**A.** inactive

**Q.** For `CC1=CCC[C@@H]2[C@](CCc3ccoc3)(C(=O)O)[C@H](C)CC[C@@]12C`, which Potency is on record?
**A.** inactive

**Q.** Which Potency does the source give for `CC(C)(Oc1ccc(-c2nc3cc(Cl)ccc3s2)cc1)C(=O)O` here?
**A.** inactive

**Q.** With `CN1CCN(c2nc(-c3ccc(C(=O)NC4(C(=O)NCC#N)CCCCC4)cc3)cs2)CC1` as the molecule, how does the Potency read?
**A.** inactive

**Q.** Which activity change, negative = cytotoxicity does the source give for `CC(/C=C/C=C(\C)C(=O)O[C@@H]1O[C@H](CO[C@@H]2O[C@H](CO)[C@@H](O)[C@H](O)[C@H]2O)[C@@H](O)[C@H](O)[C@H]1O)=C\C=C\C=C(C)\C=C\C=C(/C)C(=O)O[C@@H]1C[C@](O)(C(=O)O)C[C@@H](O)[C@H]1OC(=O)/C=C/c1ccc(O)c(O)c1` here?
**A.** 3.01% [at 9.29 µM]

**Q.** For `Cc1c(Cc2ccc3ccccc3n2)c2cc(F)ccc2n1CC(=O)O`, which Potency is on record?
**A.** inactive

**Q.** For `CC(=O)OC1CCC2(C)C(CCC3(C)C2CC=C2C4CC(C)(C)CCC4(C)CCC23C)C1(C)C(=O)O` (stereo not given), which Potency is on record?
**A.** inactive

**Q.** With `COc1cccc(C)c1C(=O)O[C@@H]1C[C@H](O[C@H]2[C@H](O)C[C@H](O[C@@H]3CCC[C@H]4[C@H]3C=C[C@@H]3CCCC/C=C/[C@H]5C=C(C(=O)O)[C@@H](C)C[C@@]56OC(=O)C(=C6O)OC(=O)[C@@]34C)O[C@@H]2C)O[C@H](C)[C@H]1O` as the molecule, how does the outcome read?
**A.** inactive [at 9.29 µM]

**Q.** Which Potency does the source give for `CC(C)c1ccc2c(c1)C(O)CC1C(C)(CO)CCCC21C` (stereo not given) here?
**A.** inactive

**Q.** Which Potency does the source give for `COc1ccc2c(c1)C=C1Cn3c-2c(C2CCCCC2)c2ccc(cc23)C(=O)NS(=O)(=O)N(C)CCOCCN(C)C1=O` here?
**A.** inactive

**Q.** Which Potency does the source give for `C=C1CCC2C(C)(C)CC(O)CC2(C)C1CCC(C)CCOC(=O)CCC(=O)O` (stereo not given) here?
**A.** inactive

**Q.** For `COc1ccc(CC(NC(C)=O)C(=O)O)cc1` (stereo not given), which Potency is on record?
**A.** inactive

**Q.** Which Potency does the source give for `O=C(/C=C/c1ccccc1)OC[C@H]1O[C@@H](OC(=O)c2cc(O)c(O)c(O)c2)[C@H](O)[C@@H](O)[C@@H]1O` here?
**A.** inactive

**Q.** Which Potency does the source give for `C[C@@H]1[C@H]2[C@H](O[C@@H]3O[C@H](CO)[C@@H](O)[C@H](O)[C@H]3O)OC=C(C(=O)O)[C@H]2C[C@@H]1OC(=O)/C=C/c1ccc(O)cc1` here?
**A.** inactive

**Q.** Which activity change, negative = cytotoxicity does the source give for `CSCC[C@H](NC(=O)[C@H](CO)NC(=O)[C@H](CCC(=O)O)NC(C)=O)C(=O)N[C@H](C=O)CC(=O)O` (Ac-ESMD-aldehyde) here?
**A.** 5.02% [at 9.29 µM]

**Q.** With `Cc1cc(-n2c(=O)[nH]c(=O)n(C)c2=O)ccc1Oc1ccc(SC(F)(F)F)cc1` as the molecule, how does the Potency read?
**A.** inactive

**Q.** With `CCCCCC(=O)N1CCC[C@H]1C(=O)N[C@@H](Cc1ccc(O)cc1)C(=O)OC` (Hexanoyl-Pro-Tyr-OMe) as the molecule, how does the Potency read?
**A.** inactive

**Q.** Which Potency does the source give for `COc1cc(C(=O)OC[C@@]2(O)CO[C@@H](O[C@H]3[C@H](Oc4ccc(O)cc4)O[C@H](CO)[C@@H](O)[C@@H]3O)[C@@H]2O)cc(OC)c1O` here?
**A.** inactive

**Q.** With `O=C(O)CCc1ccc(NCc2cccc3c2CCCN3CCOc2ccccc2)cc1F` as the molecule, how does the Potency read?
**A.** inactive

**Q.** Which Potency does the source give for `COC(=O)C1=CO[C@@H](O[C@@H]2O[C@H](CO)[C@@H](O)[C@H](O)[C@H]2O)[C@H]2[C@@H]1[C@H](O)[C@H](O)[C@]2(C)O` here?
**A.** inactive

**Q.** With `CCOc1ccc(-c2nn3ncccc3c2-c2ccc(S(C)(=O)=O)cc2)cc1` as the molecule, how does the Potency read?
**A.** inactive

**Q.** For `c1cc(-c2cc(C3CCNCC3)[nH]n2)ccn1`, which Potency is on record?
**A.** inactive

**Q.** Which Potency does the source give for `CCOC(=O)CNC(=O)[C@@H]1CCCN1C(=O)Cc1ccccc1` (PhAc-Pro-Gly-OEt) here?
**A.** inactive

**Q.** Which Potency does the source give for `C=CC1(C)C=C2CC[C@H]3[C@@](C)(C(=O)O)CCC[C@]3(C)C2CC1` (stereo not given in full) here?
**A.** inactive
